Mtb MenB inh = Mtb MenB enzyme inhibition | P9WNP5 | AID 540299 | MenB enzyme assay, absorbance read-out | inhibition, % (concentration not given with the values) | hit rate 0.43% among 100,000; in the data active = inhibition above about 21%, passing the limit was not always enough
AID504770 = E. coli YBA685 growth inhibition, screen for V. cholerae RctB inhibitors. E. coli YBA685 rctB-dependent plasmid, OD600 growth, 3 h; stronger effect = lower value. z-score (concentration not given with the values). hit rate 0.27% among 130,000; in the data active = z-score below about -2, passing the limit was not always enough
Polio RdRp inh = poliovirus RNA polymerase inhibition; % elongation, % (compound at 16.7 µg/mL); hit rate 0.66% among 150,000; P03300; poliovirus polymerase elongation, fluorescence polarization; stronger effect = lower value; AID 588519; in the data active = % elongation below about 90%
Target sequence (P03300 1749-2209 limits assumed): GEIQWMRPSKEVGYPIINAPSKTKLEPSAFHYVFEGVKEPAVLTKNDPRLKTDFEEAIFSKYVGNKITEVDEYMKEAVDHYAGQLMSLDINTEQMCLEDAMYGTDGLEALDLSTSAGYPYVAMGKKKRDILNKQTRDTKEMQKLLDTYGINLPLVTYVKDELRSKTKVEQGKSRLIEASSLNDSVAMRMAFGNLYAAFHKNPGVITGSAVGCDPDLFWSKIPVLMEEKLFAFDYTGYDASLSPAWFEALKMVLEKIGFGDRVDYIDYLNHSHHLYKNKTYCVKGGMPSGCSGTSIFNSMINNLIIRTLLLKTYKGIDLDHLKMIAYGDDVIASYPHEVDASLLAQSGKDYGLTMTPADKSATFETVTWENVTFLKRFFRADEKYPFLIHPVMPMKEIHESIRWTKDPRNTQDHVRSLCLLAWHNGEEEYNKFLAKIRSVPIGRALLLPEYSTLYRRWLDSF
MbtI inh = inhibitors of Mycobacterium tuberculosis siderophore enzyme MbtI; P9WFX0; purified MbtI enzyme, fluorescence intensity read-out; inhibition, % (no concentration beside the values); hit rate 0.89% among 100,000; in the data active = inhibition mostly above about 56%, no sharp cut-off; inactive = mostly below about 77%
An asterisk follows results filed as active; nt = not tested or not shown; ! = a repeat was not active. Only some compounds are listed: those with a hit (about 1.4% of all), similar ones and a draw of the others.

SMILES	Mtb MenB inh	AID504770	Polio RdRp inh	MbtI inh
Cc1noc(C)c1CSc1ccccc1C(=O)OC(C)C(=O)N1CCOCC1 (configuration not stated)	-14	0.45	102	8
O=S(=O)(c1cccs1)N1CCCN(S(=O)(=O)c2cccs2)CC1	26*	1.1	102	3
O=C(Cc1ccc(-n2c(=O)c3ccccc3n(CC(=O)NCc3ccco3)c2=O)cc1)NCC1CCCO1 (configuration not stated)	nt	1	nt	nt
CC(C)c1ccc(C=C2C(=O)NC(=O)NC2=O)cc1	-7	-2.3	77*	6
Cc1[nH]c(=S)sc1CC(=O)N(C)Cc1ccccc1Cl	-12	0.6	104	76*
Cc1ccc(-c2n[nH]c(=S)n2C)cc1	1	1.6	101	73
CC(C)(C)c1ccc(C(=O)Nc2c(C(=O)c3ccc(F)cc3)oc3ccccc23)cc1	nt	nt	107	nt
CO/N=C(\C(=O)NC1C(=O)N2C(C(=O)OCOC(=O)C(C)(C)C)=C(/C=C\c3scnc3C)CSC12)c1csc(N)n1 (configuration not stated)	-1	-0.1	100	-15
CCOC(=O)c1[nH]c(=O)[nH]c1CSc1ccccn1	-6	0.2	100	91*
CCN(CC1COc2ccccc2O1)C(=O)c1ccc2c(c1)SC1=NS(=O)(=O)CCN12 (configuration not stated)	-33	1.2	84*	7
OCn1c(=S)sc2ccccc21	nt	-0.4	102	93*
NC(=O)CCS(=O)(=O)c1ccccc1	-19	-1.1	105	-1
CCc1ccc(OC(=O)CSc2nnc(-c3ccc4c(c3)OCO4)o2)cc1	nt	nt	102	nt
CCOC(=O)N1CCN(C(=O)COC(=O)c2ccc(=O)n(Cc3ccccc3)n2)CC1	-33	-0.85	99	-8
C=CCn1c(-c2ccncc2)n[nH]c1=S	8	-0.9	100	70*
O=C1NC(=S)S/C1=C\c1ccccc1C(F)(F)F	nt	2.8	nt	nt
O=C(COc1ccc(Br)cc1)Nc1ccccc1N1C(=O)c2ccccc2C1=O	-7	-0.15	100	nt
CCOC(=O)c1sc(=N)n(CC(=O)c2ccc(F)cc2)c1C	-7	1.9	1.0*	10
O=C1CNC(=O)c2c(nc3n2CCC3)N1	34*	1.1	101	15
Cc1cc(NCCCN2CCCC2=O)n2c(nc3ccccc32)c1C#N	37*	1.1	104	70
COc1ccc(Cn2c(=O)[nH]c3cc(C(=O)N4CCN(c5cccc(Cl)c5)CC4)ccc3c2=O)cc1	nt	nt	101	nt
O=C(Nc1ccc2c(c1)C(=O)OC2)c1cccs1	nt	-0.55	nt	nt
CC(=O)Nc1ccc(N=NN2CCCCC2)cc1	-29	-2.5*	104	23
Cc1csc2ncnc(N3CCN(C(=S)NCC4CC4)CC3)c12	-5	-0.65	88*	36
CCSc1nc2ccccc2[nH]1	nt	0.25	nt	nt
SMILES	Mtb MenB inh	AID504770	Polio RdRp inh	MbtI inh
Oc1ccccc1OCc1nc2ccccc2s1	nt	0	102	52*
CCN(CC)C(=O)Nc1cccc(Cl)c1	33*	0.4	101	0
N#CC1=C2SCN(C3CCCCC3)CN2C(=O)CC1c1ccc(Br)cc1 (configuration not stated)	nt	nt	95	nt
O=C(c1ccccc1)c1ccc(C(=O)O)c(C(=O)O)c1	46*	1.5	103	-1
CC1(C)OC2CS(=O)(=O)CC2O1 (configuration not stated)	5	-0.45	101	-2
Nc1nc(N)nc(-c2ccccc2)n1	-9	-1.2	101	-2
c1ccc(N=P(c2ccc(N3CCOCC3)cc2N2CCOCC2)(N2CCOCC2)N2CCOCC2)cc1	-20	0.55	110	6
Cc1ccc(C(=O)CC(NCCN2CCOCC2)C(=O)O)cc1 (configuration not stated)	33*	-0.2	103	nt
Cc1c(Cl)cccc1N1C(=O)C=CC1=O	nt	-2.6*	102	99*
CC(C)N(C(=O)Cn1c(-c2cccnc2)ccc(C#N)c1=O)C(C)C	-21	-2.5	99	13
O=C(O)CCCS(=O)(=O)c1ccccc1	35*	0.35	101	10
N#Cc1c(-c2ccccc2)no[n+]1[O-]	11	nt	93*	0
O=C(OCC(=O)N1CCCCCC1)c1ccccc1	-10	-1.1	107	-16
O=C(NCc1c(-n2cccc2)sc2c1CCCC2)NC12CC3CC(CC(C3)C1)C2	-12	-0.45	101	-7
O=c1oc(-c2cc3ccccc3s2)ns1	-19	-0.25	85*	nt
CCOc1ccccc1NC(=O)/C=C/C(N)=O	nt	-0.8	nt	nt
O=C1C=CC(=NS(=O)(=O)c2cccs2)C=C1	nt	-1.2	nt	nt
O=C(O)COc1cc(Cl)ccc1O	nt	-0.1	100	-11
CC1=CC(=C(C#N)C#N)C=C(C)N1c1cccnc1	-3	-0.4	104	-5
CCN(CC)CCN=Cc1c(O)n(-c2ccccc2C)c(=O)[nH]c1=O	-13	2.2	102	14
O=C1/C(=C\c2cccs2)SC(=S)N1CC1CCCO1 (configuration not stated)	-47	-0.05	99	-5
Cc1cn(CCC(=O)NCc2ccc3c(c2)OCO3)c2ccccc12	nt	0.1	nt	nt
Cc1ccc(/C=C2\CC/C(=C\c3ccc(C)o3)C2=O)o1	-74	-0.7	84	99*
CN=c1scc(-c2cc(OC)ccc2OC)n1/N=C1\CCc2ccccc21	-31	0.65	114	5
CCOC(=O)c1c(NC(=O)c2ccc(S(=O)(=O)N(C)C)cc2)sc2c1CCN(C)C2	nt	nt	99	nt
SMILES	Mtb MenB inh	AID504770	Polio RdRp inh	MbtI inh
Cn1cc(NC(=O)N(Cc2ccco2)CC2CCCO2)c2ccccc2c1=O (configuration not stated)	-27	0.1	82*	-13
CC(=O)Nc1c(C(=O)c2ccc(F)cc2)oc2ccccc12	64*	2.5	100	1
Cc1ccc(C(=O)OCC(=O)c2ccccc2)s1	-19	-0.5	103	-4
Cc1ccccc1OCC(=O)OC1CCCN(C)C1 (configuration not stated)	-37	-1	106	-11
Oc1c(Cl)cc(Cl)c2cccnc12	-8	-1.2	98	-12
Fc1ccc(CNC(=S)NCCN2CCOCC2)cc1	1	-0.95	100	-2
COC(=O)c1ccc(O)c(C(=O)OC)c1	-2	-0.15	0.0*	-126
Cc1ccc(Cl)cc1NC(=O)c1oc2c(c1C)-c1[nH]ncc1CC2	nt	nt	78*	nt
Cc1cccc(C)c1OCc1nc2c3cnn(-c4ccccc4F)c3ncn2n1	nt	nt	75*	nt
N#Cc1c(Nc2ccccc2)s[nH]c1=O	13	-2.6*	115	22
CN(C)C1(CNCc2cnn(-c3ccccc3)n2)CCCCC1	8	0	88*	-1
C=CCN1C(=O)/C(=C\c2ccc(O)c(OC)c2)C(=O)NC1=S	-72	-0.9	102	35
COC(=O)c1cc2c(ccn2-c2ccc(F)cc2)n1CC(=O)c1ccc(OC)cc1	1	0.45	101	-4
Oc1ccc(Cl)cc1Sc1cc(Cl)ccc1O	-36	-7.1*	107	nt
CCOc1cc(CNc2ccc(O)cc2)ccc1OCc1ccc(Cl)cc1	nt	nt	80*	nt
Cc1oc(-c2ccc(Cl)cc2)cc1C(=O)N1CCCC1	nt	1.4	nt	nt
O=c1/c(=C/c2ccc(Br)cc2)sc2nncn12	33*	0.8	97	15
O=C(CSc1nnnn1C1CCCC1)NN1C(=O)NC(c2ccccc2)(c2ccccc2)C1=O	-21	0.45	100	-3
O=C(Nc1ccc(Cl)c(-c2nc3cc(Cl)ccc3o2)c1)c1cc2ccccc2o1	nt	nt	105	nt
N#CC1=C2SCN(C3CCCCC3)CN2C(=O)CC1c1ccccc1 (configuration not stated)	-13	0.5	101	73*
